According to PubChem BioAssay:
The source made the active and inactive calls. No rule for the calls is given here.

biological target: Pantothenate synthetase (Mycobacterium tuberculosis (strain ATCC 25618 / H37Rv)) (UniProt P9WIL5); assay: Recombinant Mtb pantothenate synthetase (PanC) inhibitors, coupled enzyme, confirmatory (AID 375); conditions: coupled enzyme assay; at 10 µM, hits give high values;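 also: 0% = full reaction with vehicle and 100% = no enzyme background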
Sequence (P9WIL5 whole entry, looked up): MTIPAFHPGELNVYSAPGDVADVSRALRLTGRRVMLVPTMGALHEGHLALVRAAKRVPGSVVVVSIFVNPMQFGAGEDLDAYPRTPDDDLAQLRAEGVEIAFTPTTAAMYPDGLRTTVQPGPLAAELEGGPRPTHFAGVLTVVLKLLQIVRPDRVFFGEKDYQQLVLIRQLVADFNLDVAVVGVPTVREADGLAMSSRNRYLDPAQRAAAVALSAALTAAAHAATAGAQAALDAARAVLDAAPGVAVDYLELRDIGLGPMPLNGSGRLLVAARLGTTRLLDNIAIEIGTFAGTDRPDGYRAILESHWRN

**Q.** For `O=c1oc2ccccc2n1CCc1ccccc1`, which inhibition is on record?
**A.** Its inhibition is 4% (inactive).

**Q.** With `O=C(COc1cccc(Oc2ccccc2)c1)Nc1ncccn1` as the compound, how does the inhibition read?
**A.** Its inhibition is 2% (inactive).

**Q.** Which inhibition does the source give for `COc1ccc(CC(=O)OCn2nnc3ccccc3c2=O)cc1` here?
**A.** Its inhibition is 4% (inactive).

**Q.** `CCOC(=O)c1sc(NS(=O)(=O)c2ccc(NC(C)=O)cc2)nc1C` was tested. Which inhibition did it give?
**A.** Its inhibition is 0% (inactive).

**Q.** For `Nn1c(Cc2ccccc2F)nnc1SCC(=O)N1CC(=O)Nc2ccccc21`, which inhibition is on record?
**A.** Its inhibition is 0% (inactive).

**Q.** How did the inhibition turn out when `CC(=O)NCc1cccc(CNC(C)=O)n1` was run?
**A.** Its inhibition is 11% (inactive).

**Q.** How did the inhibition turn out when `O=C(CSc1nc2ccc(Cl)cc2[nH]1)NCc1ccco1` was run?
**A.** The inhibition was 0% (inactive).

**Q.** Which inhibition does the source give for `Cc1cc(C)n(-c2nc3sc4c(c3c3nnc(SCC(N)=O)n23)CC(C)(C)OC4)n1` here?
**A.** Its inhibition is 0% (inactive).

**Q.** Which inhibition does the source give for `CCCn1cnc2c(cnn2-c2ccc(F)cc2)c1=O` here?
**A.** The inhibition was 4% (inactive).

**Q.** `COc1ccc(/C=N/n2cnnc2SCc2ccc(OC)cc2)cc1` was tested. Which inhibition did it give?
**A.** Its inhibition is 0% (inactive).

**Q.** With `CN(C)CCCn1c(N)c(C#N)c2nc(C#N)c(C#N)nc21` as the compound, how does the inhibition read?
**A.** Its inhibition is 0% (inactive).

**Q.** `CCCN1CCN(C(=O)c2cn(CC(C)C)c(=O)c3cc(OC)c(OC)cc23)CC1` was tested. Which inhibition did it give?
**A.** The inhibition was 5% (inactive).

**Q.** With `O=C(NC1CCS(=O)(=O)C1)c1c(NC(=O)C2COc3ccccc3O2)sc2c1CCCC2` (stereo not given) as the compound, how does the inhibition read?
**A.** The inhibition was 0% (inactive).

**Q.** How did the inhibition turn out when `Cc1ccccc1-c1nc(CN2CCC(C(=O)N3CCC(C(N)=O)CC3)CC2)c(C)o1` was run?
**A.** Its inhibition is 0% (inactive).

**Q.** For `CC(C)CCNC(=O)NC(=O)CN1C(=O)NC2(CCCCC2)C1=O`, which inhibition is on record?
**A.** The inhibition was 2% (inactive).

**Q.** Which inhibition does the source give for `c1ccc(Cn2nnc3c(N4CCC5(CC4)OCCO5)ncnc32)cc1` here?
**A.** The inhibition was 0% (inactive).

**Q.** For `NC(=O)c1c(NC(=O)CSc2nnc(-c3ccco3)n2-c2ccccc2)sc2c1CCC2`, which inhibition is on record?
**A.** Its inhibition is 0% (inactive).

**Q.** How did the inhibition turn out when `Cc1ccn2cc(CCNC(=O)CC(C)(C)C)nc2c1` was run?
**A.** The inhibition was 0% (inactive).

**Q.** `COc1ccc(C2CC(c3ccc(Cl)cc3Cl)Nc3nc(N)nn32)cc1` (stereo not given) was tested. Which inhibition did it give?
**A.** Its inhibition is 0% (inactive).

**Q.** With `O=C(NCc1cccs1)C1CC(=O)N(C2CCCC2)C1` (stereo not given) as the compound, how does the inhibition read?
**A.** Its inhibition is 2% (inactive).

**Q.** For `O=C(Nn1cnnc1)C1Cc2ccccc2CN1S(=O)(=O)c1ccc(F)cc1` (stereo not given), which inhibition is on record?
**A.** Its inhibition is 0% (inactive).

**Q.** With `O=C(O)C1C2CCC(O2)C1C(=O)Nc1cccc(F)c1` (stereo not given) as the compound, how does the inhibition read?
**A.** Its inhibition is 1% (inactive).

**Q.** For `CCOC(=O)c1[nH]c(C)c(C(=O)Nc2cc(OC)ccc2OC)c1C`, which inhibition is on record?
**A.** The inhibition was 0% (inactive).

**Q.** How did the inhibition turn out when `CCC(C)(C)n1nnnc1C(c1ccccc1OC)N1CCSCC1` (stereo not given) was run?
**A.** Its inhibition is 5% (inactive).

**Q.** `Cc1ccc(C2CC(c3ccc(C)cc3)n3nc(N)nc3N2)cc1` (stereo not given) was tested. Which inhibition did it give?
**A.** The inhibition was 5% (inactive).

**Q.** With `CCCC(=O)Nc1cnc(NC(=O)c2cccc(F)c2)cc1C` as the compound, how does the inhibition read?
**A.** The inhibition was 0% (inactive).

**Q.** `O=C1NC(c2cccnc2)C(C(=O)c2cccs2)C(O)(C(F)(F)F)N1` (stereo not given) was tested. Which inhibition did it give?
**A.** Its inhibition is 6% (inactive).

**Q.** With `O=C(CCCOc1ccccc1)N1CCN(c2ccccn2)CC1` as the compound, how does the inhibition read?
**A.** Its inhibition is 3% (inactive).

**Q.** With `CCC(C(=O)Nc1ncccn1)(C(F)(F)F)C(F)(F)F` as the compound, how does the inhibition read?
**A.** The inhibition was 0% (inactive).

**Q.** With `C=CCNC(=O)c1cccc(Br)c1` as the compound, how does the inhibition read?
**A.** Its inhibition is 8% (inactive).

**Q.** How did the inhibition turn out when `CCOc1ncccc1C(=O)OCC(=O)N1CC(=O)Nc2ccccc21` was run?
**A.** The inhibition was 0% (inactive).

**Q.** `CCCNCC(O)COc1ccccc1C(=O)CCc1ccccc1` (stereo not given) was tested. Which inhibition did it give?
**A.** Its inhibition is 0% (inactive).

**Q.** How did the inhibition turn out when `CCOC(=O)C1C(=O)NC(SCC(=O)Nc2nccs2)=C(C#N)C1c1ccccc1OCC` (stereo not given) was run?
**A.** Its inhibition is 0% (inactive).

**Q.** How did the inhibition turn out when `O=C1CCC(c2ccccc2)N1C(=O)c1cccnc1` (stereo not given) was run?
**A.** The inhibition was 0% (inactive).

**Q.** `CC1(CC(=O)O)C(=O)N=C2C=CC=CN21` (stereo not given) was tested. Which inhibition did it give?
**A.** The inhibition was 0% (inactive).

**Q.** Which inhibition does the source give for `CC(C)=CC(=O)N1CCCc2ccccc21` here?
**A.** The inhibition was 13% (inactive).

**Q.** For `CCOC(=O)CC1(CC(=O)OCC)NC(=O)c2c(C)sc(C(=O)OCC)c2N1`, which inhibition is on record?
**A.** The inhibition was 1% (inactive).

**Q.** `O=C(CCCn1c(=O)c2sccc2n(CC(=O)NCc2ccco2)c1=O)NCc1ccco1` was tested. Which inhibition did it give?
**A.** The inhibition was 0% (inactive).

**Q.** With `COc1ccc(CCNc2oc(-c3ccccc3OC)nc2C#N)cc1` as the compound, how does the inhibition read?
**A.** Its inhibition is 2% (inactive).

**Q.** How did the inhibition turn out when `Cc1ccccc1C(=O)Nc1c(C(=O)N2CCCC2)cnn1-c1ccccc1` was run?
**A.** Its inhibition is 8% (inactive).
